Data from PubChem BioAssay AID652104 (National Center for Advancing Translational Sciences (NCATS), 2013).
In all, about 410,000 compounds went through this assay and about 7,200 (1.8%) were called active. Roughly 7% stayed inconclusive and do not appear here. The sample as a whole holds a higher share of actives than the screen did. A number with no mark means an inactive call. The call rests on the fitted dose curve; in most records, active means well fitted activation curve with a large enough effect; inconclusive means small, poorly fitted or top-dose-only effect, or another doubt; inactive means no such curve, though single readings can be large or run the other way.

Assay: qHTS of TDP-43 Inhibitors; further: nearly all actives have a fitted effect of over 50% in size; on growth rescue (activation): % of control where 0% means no effect
Settings: TDP-43 expressing yeast growth rescue, BacTiter-Glo, 24 h; series mostly up to 46.1 µM; growth rescue (activation): at the top concentration
Outline: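 Yeast expressing TDP-43 (pregrown in raffinose, seeded at OD600=0.02 in galactose medium) exposed to compounds 24 hr at 30 deg C. Growth read by BacTiter-Glo luminescence; rescue of toxicity appears as increased signal.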
Potency means the concentration at half of the fitted maximal effect.

Row | Structure (SMILES) | growth rescue (activation) | Potency
1 | Cc1ccc2c(c1)N(C(=O)CCC(=O)N1CCc3ccccc3C1)CCO2 | 15.3% | 
2 | COc1ccc(OC)c(NC(=O)CSC2=Nc3ccccc3C3=NC(CC(=O)NCCc4ccccc4)C(=O)N23)c1 (stereo unspecified) | 0% | 
3 | O=C1CC(c2cccc(Cl)c2)CC(O)=C1C=Nc1ccccc1 (stereo unspecified) | -2.18% | 
4 | CCC1CCCCN1C(=S)NC(=O)c1ccco1 (stereo unspecified) | 11.5% | 
5 | COc1ccc(NC(=O)C(=O)NCc2ccco2)cc1 | 19% | 
6 | Cc1ccc(-n2c(SCC(=O)Nc3cccc(F)c3)nc3c(oc4ccccc43)c2=O)cc1C | 6.78% | 
7 | Cc1nn(-c2ccccc2)c2sc(C(=O)N(Cc3ccco3)C(C)C(=O)NC(C)(C)C)cc12 (stereo unspecified) | 11.9% | 
8 | Cc1ccc(C(=O)OCC(=O)NC2CCCCCCC2)cc1C | 17.2% | 
9 | O=C(O)c1c(CNCc2cccc(F)c2)c2ccccc2n1Cc1ccccc1 | 24.3% | 
10 | COc1cccc(CC(=O)N2CCCC(CCC(=O)N3CCN(c4ccccn4)CC3)C2)c1 (stereo unspecified) | 10.6% [at 9.22 µM] | 
11 | COc1cc(OC)cc(-c2nc3nc(C)c(CCC(=O)Nc4ccc(C)cc4)c(C)n3n2)c1 | -11.3% | 
12 | O=[N+]([O-])c1ccc2oc(-c3cccc(O)c3)nc2c1 |  | 7.94 µM (active)
13 | COc1cccc(C(c2c(O)cc(C)n(Cc3ccco3)c2=O)N2CCN(c3ccccc3)CC2)c1 (stereo unspecified) | 16.2% | 
14 | Cc1cc([N+](=O)[O-])c(N2CCC[C@@H]2C(=O)O)c([N+](=O)[O-])c1 | -26.4% | 
15 | COc1cccc(NC(=O)CN(C)C(=O)c2cc(Cl)nc3ccccc23)c1 | 14.2% | 
16 | O=C(CN1C(=O)COc2ccc(S(=O)(=O)N3CCCCCC3)cc21)N1CCN(c2cccc(C(F)(F)F)c2)CC1 | -15.3% | 
17 | CCOC(=O)c1c(SCC(=O)Nc2cccc(C)c2C)nc(=O)[nH]c1C | 5.54% | 
18 | O=C(c1ccco1)n1nc(-c2ccc(Cl)cc2)nc1NCc1ccccc1 | 5% | 
19 | CC1CCN(Cc2nc(-c3ccc(Cl)cc3)no2)CC1 | -5.38% | 
20 | O=C(O)c1ccccc1CSc1nc2ccccc2s1 |  | 12.6 µM (active)
21 | Cc1ccc(/C=N/NC(=O)Cn2ccc(C(F)(F)F)n2)o1 | -13.1% | 
22 | COc1cc(OC)cc(-c2nc3nc(C)c(CCC(=O)Nc4ccccc4)c(C)n3n2)c1 | 1.76% | 
23 | Nc1ccccc1Sc1cc(Cl)nnc1Cl |  | 12.6 µM (active)
24 | COc1ccc(S(=O)(=O)c2cn(C)c3cc(N4CCCCC4)c(F)cc3c2=O)cc1 | 21.4% | 

Row | Structure (SMILES) | growth rescue (activation) | Potency
25 | O=C(Nc1ccc2nc(SCC(=O)N3CCCc4ccccc43)sc2c1)c1ccc(F)cc1 | 12.4% | 
26 | COc1cccc(CNCc2c(C(=O)O)n(Cc3ccc(C)cc3)c3cc(C)ccc23)c1OC | -5.18% | 
27 | CCN1CCc2nc3sc(C(=O)Nc4ccccc4OC(F)(F)F)c(N)c3cc2C1 | 7.69% | 
28 | COC(=O)c1c(-c2ccc(C)cc2)csc1N |  | 12.6 µM (active)
29 | COc1cccc(N2CCN(S(=O)(=O)c3ccc4c(c3)CCCN4C(C)=O)CC2)c1 | 14.5% | 
30 | COc1ccc(Cl)cc1-c1cc(C(=O)Nc2cc(OC)c(OC)c(OC)c2)[nH]n1 | 0% | 
31 | Cc1ccc(-n2cc3ccc([N+](=O)[O-])cc3n2)cc1 |  | 15.8 µM (active)
32 | COc1ccc(-c2cc3c(c4c2ccn4C)C2CCC3C2)cn1 (stereo unspecified) |  | 20 µM (active)
33 | CCOc1ccc(-n2c(SCC(=O)NCc3ccccc3)nc3n[nH]c(C)c3c2=N)cc1 | -8.4% | 
34 | COc1ccc(CC(=O)Nc2nnc3n2CCS3)cc1OC | -14.5% | 
35 | CCc1ccc(S(=O)(=O)c2nnn3c2nc(NCc2ccccc2OC)c2cc(Cl)ccc23)cc1 | 1.16% | 
36 | Cc1c(Cl)cccc1NC(=S)N(Cc1ccccc1)Cc1cccnc1 | -6.19% | 
37 | CCN(CCCNC(=O)Cn1ncc2c3ccccc3n(C)c2c1=O)Cc1ccccc1 | 15.9% | 
38 | Nc1[nH]c(C(=O)c2ccccc2)c(-c2ccncc2)c1C(=O)NCc1cccc2ccccc12 | 12.8% | 
39 | CC(O)(c1cccc(F)c1)c1nc(-c2ccc3c(c2)OCO3)cs1 (stereo unspecified) | -55.4% | 
40 | CCOc1ccc(CNC(=O)Cn2cc3c(n2)-c2c(oc(C(=O)N4CCCC4)c2C)CC3)cc1 | 29% | 
41 | COc1ccc(CNC(=O)C2CC(c3ccc(C(F)(F)F)cc3)=NO2)cc1 (stereo unspecified) | 22.1% | 
42 | CCOC(=O)c1cc(C)sc1NC(=O)C1CCC1 | 14.2% | 
43 | COc1cc(OC)c(N(C)C(=O)c2cc3c(=O)oc4ccccc4c3s2)cc1Cl | 14.8% | 
44 | COc1ccc(NC(=O)c2cc3cc(C)ccc3n2C)cc1 | 2.24% [at 9.22 µM] | 
45 | CC(=O)N(c1ccc2oc(=O)sc2c1)S(=O)(=O)c1ccc(C)cc1 | -9.63% | 
46 | CC(=O)Nc1cnc(-c2ccc(O)cc2C)cn1 | 21.2% | 
47 | CCOC(=O)c1c(NC(=O)c2cc(CC)on2)sc(C(C)=O)c1C | 18.1% | 
48 | CN(CCOc1ccccc1)C(=O)c1cc(-c2ccco2)nc2ccccc12 |  | 35.5 µM (active)

Row | Structure (SMILES) | growth rescue (activation) | Potency
49 | O=C(COC(=O)c1ccccc1Br)Nc1nnc(-c2ccccc2)o1 |  | 22.4 µM (active)
50 | COc1ccc([C@H]2CC(=O)C=C(/C=C/c3ccc(Cl)cc3)C2)cc1 | 19.9% | 
51 | COc1ccc(N(CC(=O)NC(C)(C)C)C(=O)c2ccco2)cc1 | 11.1% | 
52 | CCOc1ccc(CNC(=O)c2cc(=O)[nH]c3ccc(S(=O)(=O)N4CCCCC4)cc23)cc1 | 0% | 
53 | COc1ccc(NC(=O)c2ccc3nc(CCc4ccccc4)oc3c2)c(OC)c1 | -6.5% | 
54 | O=C(Cn1cc(SCc2cccc(Cl)c2)c2ccccc21)N1CCCCC1 | 21.1% | 
55 | Cc1ccc(C(=O)COC(=O)C(Cc2c[nH]c3ccccc23)NC(=O)c2ccc(Br)cc2)cc1 (stereo unspecified) |  | inactive
56 | COc1ccc(Cl)cc1NC(=O)COC(=O)C(CC(C)C)N1C(=O)C2CC=CCC2C1=O (stereo unspecified) | 4.31% | 
57 | Cc1ccc(Nc2c(-c3ccc(C)cc3)nc3cnccn23)cc1 |  | 22.4 µM (active)
58 | Cc1ccc(-c2nc(CSCC(=O)NC3CCN(Cc4ccccc4)CC3)c(C)o2)cc1 | -25.4% | 
59 | CCCNC(=O)C1(C)CCN1C(=O)C1(c2ccccc2)CC1 (stereo unspecified) | 17.1% | 
60 | O=C(NCc1nnnn1-c1ccc(Cl)cc1)c1ccc2c(c1)OCO2 | 20.1% | 
61 | COc1ccccc1-c1noc(-c2ccc(NCc3ccccc3)c([N+](=O)[O-])c2)n1 | 12% | 
62 | Cc1ccc(C=O)c([B-](F)(F)F)c1 |  | 11.2 µM (active)
63 | Cc1cc(C)cc(-n2ccnc2SCC(=O)Nc2nc3ccccc3s2)c1 | 5.14% | 
64 | O=C(COc1ccc2ccc(=O)oc2c1)NCC(O)c1ccccc1 (stereo unspecified) | 8.96% | 
65 | O=c1[nH]snc1-c1c(Cl)cccc1Cl |  | 17.8 µM (active)
66 | O=C(NCCc1ccccc1)C(=O)NCC(c1ccco1)S(=O)(=O)c1ccccc1 (stereo unspecified) | 11.7% | 
67 | CCn1nnc2cc(C(=O)Nc3ccc(C(=O)OC(C)C)cc3)ccc21 |  | 11.2 µM (active)
68 | COc1ccccc1CNC(=O)c1cc(-c2cc(Cl)ccc2C)n[nH]1 | 23.4% | 
69 | COc1ccc(-c2nc3ccc(Br)cn3c2Cc2ccc(C)cc2)cc1OC |  | 15.8 µM (active)
70 | COc1cccc(CNC(=O)Cn2ncn3c(cc4ccccc43)c2=O)c1 | 8.84% | 
71 | CCSc1nnc2c(n1)OC(c1ccc(OCC(=O)O)cc1)Nc1ccccc1-2 (stereo unspecified) | -36.7% [at 9.22 µM] | 
72 | CC(C)c1ccc(NC(=O)c2ccc(Cn3nc(N4CCN(c5ccccc5)CC4)ccc3=O)o2)cc1 | 4.85% | 

Row | Structure (SMILES) | growth rescue (activation) | Potency
73 | Cc1ccc(CCN2CC(C(=O)NCCc3ccccc3)CC2=O)cc1 (stereo unspecified) | 4.24% | 
74 | CC(=O)c1cccc(NC(=O)c2nc(-c3ccccc3)n(-c3cccc(C)c3)n2)c1 |  | 22.4 µM (active)
75 | CCOC(=O)Cn1c(=O)n(C2CCCCC2)c2nc(-c3cccc(OC)c3)nc(C(N)=O)c21 | -2.36% | 
76 | CC(NC(=O)COc1ccccc1)C(=O)NC1=NCCS1 (stereo unspecified) | -24.5% | 
77 | CC(N=Cc1nc(-c2ccccc2)oc1O)c1ccccc1 (stereo unspecified) |  | 12.6 µM (active)
78 | C=Cc1ccc(C(=O)N2CCCC(CCC(=O)N3CCN(c4ccccn4)CC3)C2)cc1 (stereo unspecified) |  | 3.55 µM (active)
79 | COc1ccc(C2CC(=O)Nc3c2c(=O)nc2c(C)cccn32)cc1OC (stereo unspecified) | 25.6% [at 9.22 µM] | 
80 | Cc1ccccc1C(=O)Nc1nnc(S(=O)(=O)N(C)c2ccc(Cl)cc2)s1 | 5.15% | 
81 | CCOC(=O)N1CCc2c(sc3c2C(=O)NC(c2ccccc2F)N3)C1 (stereo unspecified) | 15.8% | 
82 | COc1ccccc1-c1n[nH]nc1C1=CC(=O)CC(C)(C)C1 | 0% | 
83 | O=C(COc1ccccc1Cl)Nc1ccc2nc(SCC(=O)N3CCCC3)sc2c1 | 5.47% | 
84 | CC(=O)Nc1cccc(NC(=O)CSc2cn(CC(=O)N3CCCC3)c3ccccc23)c1 | 17.1% | 
85 | Cc1[nH]c2ccccc2c1-c1ccc(Cl)nn1 | -8.17% [at 9.22 µM] | 
86 | O=C(CCn1ccc2cc(S(=O)(=O)N3CCCC3)ccc21)NCc1cccc(Cl)c1 | 17.2% | 
87 | CCC(c1nnnn1-c1ccc2c(c1)OCCO2)N1CCN(c2ccc(C(F)(F)F)cn2)CC1 (stereo unspecified) |  | 22.4 µM (active)
88 | C[C@H]1NS(=O)(=O)c2cc(Cl)ccc2O[C@@H]1c1ccccc1 | 0.684% | 
89 | CCOc1ccc(NC(=O)CCC(=O)N2CC(C)Oc3ccc(C)cc32)cc1 (stereo unspecified) | 11.9% | 
90 | CCOc1ccc(-c2nonc2NC(=O)c2oc3ccc(CC)cc3c2C)cc1 | -12.6% | 
91 | COc1ccc(Cn2ccn(Cc3cccc(OC)c3)c(=O)c2=O)cc1 | 14.9% | 
92 | Cc1ccccc1C(=O)O | 27.8% | 
93 | Clc1cccc(-n2ncc3c(NCCc4ccccc4)ncnc32)c1 | 0% | 
94 | O=C1C(=O)N(CC2COc3ccccc3O2)c2ccccc21 (stereo unspecified) |  | 28.2 µM (active)
95 | COc1ccc(CCN2C(=O)c3oc4cc(C)cc(C)c4c(=O)c3C2c2ccccc2F)cc1OC (stereo unspecified) | -2.16% | 
96 | Cc1nc2cc(C(F)(F)F)ccc2n1CCNc1nc(-c2cc(Cl)c(N)c(Cl)c2)cs1 |  | 22.4 µM (active)
